From PubChem BioAssay come the findings set out here.

Assay [1] in a line: yeast TOR pathway RPL19A-GFP modulators, primary screen, cell-based, S. cerevisiae, multiplex flow cytometry (AID 1862; in the data active = percent of DMSO control GFP below about 86%;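 also: lower values mimic rapamycin by blocking the RPL19A rise seen in DMSO cells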). As to conditions: S. cerevisiae RPL19A-GFP strain, flow cytometry fluorescence, 3 h; at 10 µM; stronger effect = lower value. Background: In flow cytometry, cells or beads pass a laser one at a time.
A short description of assay [2]: modulators of MEP2-GFP levels in yeast, primary screen, S. cerevisiae, multiplex flow cytometry (AID 1867;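 active = GFP response, as percent of the DMSO control, above the screen-wide mean plus 3 SD, about 139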;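 also: median GFP channel fluorescence of barcode-gated MEP2-GFP cells measured by flow cytometry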). The conditions noted are these: S. cerevisiae MEP2-GFP strain, 3 h, at 10 µM, stronger effect = higher value, 100% means same as DMSO wells.
Assay [3] can be described thus: modulators of CIT2-GFP expression in yeast, primary screen, S. cerevisiae, GFP fusion, multiplex flow cytometry (AID 1870).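 Also: barcoded CIT2-GFP strain pooled with four other GFP strains with rapamycin as positive control; median GFP fluorescence per well over plate mean of DMSO wells so 100% = DMSO.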 The conditions noted are these: 3 h, at 10 µM, stronger effect = higher value.
Assay [4] in a line: modulators of LAP4-GFP expression in yeast, primary screen, S. cerevisiae, multiplex flow cytometry (AID 1873;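 active = GFP signal, as percent of the solvent control, above the screen mean plus 3 SD, about 149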). The conditions noted are these: 3 h, at 10 µM, stronger effect = higher value.
Assay [5] in a line: modulators of AGP1-GFP expression in yeast TOR pathway, primary screen, cell-based, multiplex flow cytometry, S. cerevisiae (AID 1887;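 active = GFP signal above the screen-wide mean plus 3 SD, that is over about 124.5% of the solvent control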;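 also: AGP1-GFP fusion strain of S. cerevisiae within a five-strain barcoded multiplex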). As to conditions: 3 h, at 10 µM, stronger effect = higher value.
Assay [6] can be described thus: inhibitors of CD8+ T cell-vesicle binding, pilot screen, LFA-1/ICAM-1 modulator project, MLPCN validation set, flow cytometry (AID 2523;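 active = response below a set limit, under 55% cells CD8-positive and vesicle-bound, and CD8 cells' 90th-percentile brightness under 279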;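 as to vesicle binding response: mean PE anti-B7-1 fluorescence of CD8+ cells relative to row control; 100% = QL9-loaded vesicles with DMSO vehicle in the same plate row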). The conditions noted are these: 2C mouse CD8+ T cells, at 7 µM, stronger effect = lower value; double positive events: measured here: CD8+/vesicle+ event percentage.
The target of assay [7] is Integrin beta-1 (Homo sapiens) + Integrin alpha-4 (Homo sapiens) (UniProt P13612+P05556). Put plainly: inhibition of HUTS-21 binding to VLA-4, pilot screen, VLA-4 allosteric modulator project, U937 cells, HUTS-21 mAb, flow cytometry, validation set (AID 2674;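 active = inhibition above 50%, about 3 SD of the validation set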;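 also: antibody binding induced by the VLA-4 ligand LDV present at three times its Kd; 0% = LDV ligand with antibody and no compound and 100% = antibody without LDV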). The conditions noted are these: HUTS-21 LIBS mAb binding, at 6.7 µM, stronger effect = higher value, binding induced by LDV ligand.
Sequence of Integrin beta-1 (Homo sapiens) + Integrin alpha-4 (Homo sapiens) (P05556 whole entry, looked up): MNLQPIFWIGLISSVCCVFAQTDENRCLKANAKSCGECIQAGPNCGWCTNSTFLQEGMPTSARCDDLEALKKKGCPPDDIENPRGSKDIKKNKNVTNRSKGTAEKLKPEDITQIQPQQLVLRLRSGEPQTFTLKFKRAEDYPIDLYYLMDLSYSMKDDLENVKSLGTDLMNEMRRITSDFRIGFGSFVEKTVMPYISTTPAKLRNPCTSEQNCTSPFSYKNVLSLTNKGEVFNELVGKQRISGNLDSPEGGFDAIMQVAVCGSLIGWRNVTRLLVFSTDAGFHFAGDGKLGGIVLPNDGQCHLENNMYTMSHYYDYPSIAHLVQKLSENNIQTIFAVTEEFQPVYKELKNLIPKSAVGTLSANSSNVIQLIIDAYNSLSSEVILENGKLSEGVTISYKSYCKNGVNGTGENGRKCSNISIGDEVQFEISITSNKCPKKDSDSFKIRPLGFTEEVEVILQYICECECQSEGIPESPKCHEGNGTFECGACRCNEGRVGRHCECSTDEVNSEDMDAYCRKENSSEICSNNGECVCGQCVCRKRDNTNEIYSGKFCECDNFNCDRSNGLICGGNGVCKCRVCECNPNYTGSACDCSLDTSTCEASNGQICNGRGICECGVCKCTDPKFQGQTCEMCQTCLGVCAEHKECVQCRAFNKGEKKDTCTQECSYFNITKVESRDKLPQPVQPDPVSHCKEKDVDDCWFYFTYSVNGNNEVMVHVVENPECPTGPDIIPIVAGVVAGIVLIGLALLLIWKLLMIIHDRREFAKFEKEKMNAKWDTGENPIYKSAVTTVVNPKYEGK
Sequence of Integrin beta-1 (Homo sapiens) + Integrin alpha-4 (Homo sapiens) (P13612 whole entry, looked up): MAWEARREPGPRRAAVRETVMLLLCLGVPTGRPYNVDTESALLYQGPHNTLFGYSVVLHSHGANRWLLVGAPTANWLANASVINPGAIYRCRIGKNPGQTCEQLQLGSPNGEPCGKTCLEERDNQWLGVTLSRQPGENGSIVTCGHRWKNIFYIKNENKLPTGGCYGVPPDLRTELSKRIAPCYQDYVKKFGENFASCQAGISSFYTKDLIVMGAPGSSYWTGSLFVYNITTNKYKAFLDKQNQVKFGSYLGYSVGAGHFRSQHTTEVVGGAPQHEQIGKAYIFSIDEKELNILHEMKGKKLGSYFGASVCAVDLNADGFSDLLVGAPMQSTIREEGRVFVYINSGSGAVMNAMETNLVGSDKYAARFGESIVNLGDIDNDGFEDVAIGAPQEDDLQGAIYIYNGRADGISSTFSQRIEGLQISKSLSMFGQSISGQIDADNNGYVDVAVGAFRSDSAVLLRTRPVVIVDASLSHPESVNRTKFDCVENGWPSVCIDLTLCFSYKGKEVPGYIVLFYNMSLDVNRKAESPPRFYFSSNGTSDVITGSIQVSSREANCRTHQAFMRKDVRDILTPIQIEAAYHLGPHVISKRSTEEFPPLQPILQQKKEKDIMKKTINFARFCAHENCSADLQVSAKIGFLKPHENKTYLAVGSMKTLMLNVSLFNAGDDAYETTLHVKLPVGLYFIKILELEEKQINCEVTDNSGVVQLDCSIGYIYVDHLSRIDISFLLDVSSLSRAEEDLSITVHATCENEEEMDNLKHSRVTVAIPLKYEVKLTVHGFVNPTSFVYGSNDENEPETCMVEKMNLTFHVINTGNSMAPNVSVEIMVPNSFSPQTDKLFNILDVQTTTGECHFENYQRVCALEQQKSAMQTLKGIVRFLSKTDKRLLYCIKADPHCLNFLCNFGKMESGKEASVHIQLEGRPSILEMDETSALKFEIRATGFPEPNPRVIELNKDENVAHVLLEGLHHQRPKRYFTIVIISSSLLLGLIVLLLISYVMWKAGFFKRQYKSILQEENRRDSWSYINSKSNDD

Assay [8] is described as follows: superoxide lowering in aged yeast cells, pilot screen, validation compound set (AID 2706;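 active = superoxide response below 65% of plate, a cut near 3 SD across the whole screen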;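 also: yeast exposed to compound for one week at 30 degrees C before staining; 100% = mean of all compound wells on the same plate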). As to conditions: S. cerevisiae aging, superoxide DHE fluorescence; at 10 µM; stronger effect = lower value.
Assay [9] has as its target Beta-adrenergic receptor kinase 1 (Homo sapiens) (UniProt P25098). Put plainly: GRK2 binders displacing RNA aptamer, biochemical, validation, human GRK2, bead flow cytometry (AID 488806;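 active = aptamer binding inhibition above 30%, about 3 SD of noise from non-fluorescent compounds; inactive = inhibition at or below 30%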). As to conditions: bead-bound GRK2, FAM-aptamer displacement, at 10 µM, stronger effect = higher value.
The target of assay [10] is Beta-2 adrenergic receptor (Homo sapiens) (UniProt P07550). As to the kind of experiment: beta2AR agonists driving receptor internalization, pilot screen, cell-based, FAP fluorogen, flow cytometry, validation set (AID 504459;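 active = percent response above 42, roughly 3 SD of non-fluorescent test compounds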;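 also: agonist-driven loss of surface beta2AR via internalization measured by FAP dye flow cytometry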). The conditions noted are these: Am2.2-beta2AR cells, FAP surface receptor flow cytometry; at 10 µM; stronger effect = higher value.
Sequence of Beta-2 adrenergic receptor (Homo sapiens) (P07550 whole entry, looked up): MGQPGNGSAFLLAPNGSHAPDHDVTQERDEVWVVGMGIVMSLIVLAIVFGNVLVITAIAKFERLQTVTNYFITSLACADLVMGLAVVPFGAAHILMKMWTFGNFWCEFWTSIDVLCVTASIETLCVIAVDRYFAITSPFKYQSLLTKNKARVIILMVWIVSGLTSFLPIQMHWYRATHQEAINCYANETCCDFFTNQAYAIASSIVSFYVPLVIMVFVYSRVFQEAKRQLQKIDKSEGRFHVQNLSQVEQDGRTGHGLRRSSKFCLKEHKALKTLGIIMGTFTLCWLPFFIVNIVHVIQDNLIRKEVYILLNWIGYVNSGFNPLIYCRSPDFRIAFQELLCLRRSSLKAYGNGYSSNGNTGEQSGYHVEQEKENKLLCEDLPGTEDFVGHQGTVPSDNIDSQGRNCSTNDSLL
Assay [11] has as its target AP-2 complex subunit beta (Homo sapiens) (UniProt P63010). As to the kind of experiment: inhibitors of arrestin peptide binding to AP2, pilot screen, biochemical, validation set, GST-AP2 beads, flow cytometry (AID 504541;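 active = inhibition above 54%, about 3 SD of non-fluorescent compounds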;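 also: AP2 carries R879A mutation and is captured from E. coli lysate; bead-bound FITC arrestin peptide fluorescence measuring arrestin peptide binding to AP2; 0% = DMSO wells and 100% = excess unlabeled arrestin peptide control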). As to conditions: FITC arrestin peptide, at 10 µM, stronger effect = higher value, AP2 beta2 appendage fragment, R879A mutant.
The nature of assay [12]: yeast V-ATPase proton transport modulators, S. cerevisiae, pHLuorin, HTS validation (AID 504600; in the data active = response above about 15%;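 also: plate controls were DMSO for no effect and reference compound for full effect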). As to conditions: S. cerevisiae pHLuorin cytosolic pH, at 10 µM, stronger effect = higher value.
Assay [13] relates to anti-desmoglein-3 scFv antibody binding to human DSG3. As to the kind of experiment: inhibitors of anti-DSG3 scFv binding to DSG3, pilot screen, biochemical, validation compound set, bead-based, flow cytometry (AID 588368;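 active = binding below the plate cutoff, the plate median minus 3 SD, with a reading above zero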;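 also: signal is the median channel fluorescence of bead-bound GFP antibody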). As to conditions: Protein G beads, DSG3-Fc, scFv-GFP binding, at 10 µM, stronger effect = lower value.
A short description of assay [14]: inhibitors of fungal efflux pumps CDR1, CDR2, MDR1, pilot screen, validation compound set, multiplex, phenotypic (AID 588506;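 active = efflux inhibition above 0.42, the validation set average plus 4 SD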;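 also: Nile Red retained in cells so higher fluorescence means more efflux inhibition; 0 = negative control wells and 1 = enniatin B 25 µM full block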). The conditions noted are these: S. cerevisiae pump-expressing triplex, Nile Red efflux flow cytometry; at 10 µM; stronger effect = higher value; the pumps come from Candida albicans.
For assay [15], the target named is ATP-binding cassette sub-family B member 6 (Homo sapiens) (UniProt Q9NP58). As to the kind of experiment: ABCB6 transporter inhibitors, pilot screen, K562-ABCB6 cells, flow cytometry, validation set (AID 588550;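 active = inhibition above the screen-wide mean plus 3 SD, about 51%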;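 also: 0% = DMSO wells and 100% = benzethonium chloride 70 µM positive control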). The conditions noted are these: K562-ABCB6 porphyrin accumulation, 1 h, at 10 µM, stronger effect = higher value.
Sequence of ATP-binding cassette sub-family B member 6 (Homo sapiens) (Q9NP58 whole entry, looked up): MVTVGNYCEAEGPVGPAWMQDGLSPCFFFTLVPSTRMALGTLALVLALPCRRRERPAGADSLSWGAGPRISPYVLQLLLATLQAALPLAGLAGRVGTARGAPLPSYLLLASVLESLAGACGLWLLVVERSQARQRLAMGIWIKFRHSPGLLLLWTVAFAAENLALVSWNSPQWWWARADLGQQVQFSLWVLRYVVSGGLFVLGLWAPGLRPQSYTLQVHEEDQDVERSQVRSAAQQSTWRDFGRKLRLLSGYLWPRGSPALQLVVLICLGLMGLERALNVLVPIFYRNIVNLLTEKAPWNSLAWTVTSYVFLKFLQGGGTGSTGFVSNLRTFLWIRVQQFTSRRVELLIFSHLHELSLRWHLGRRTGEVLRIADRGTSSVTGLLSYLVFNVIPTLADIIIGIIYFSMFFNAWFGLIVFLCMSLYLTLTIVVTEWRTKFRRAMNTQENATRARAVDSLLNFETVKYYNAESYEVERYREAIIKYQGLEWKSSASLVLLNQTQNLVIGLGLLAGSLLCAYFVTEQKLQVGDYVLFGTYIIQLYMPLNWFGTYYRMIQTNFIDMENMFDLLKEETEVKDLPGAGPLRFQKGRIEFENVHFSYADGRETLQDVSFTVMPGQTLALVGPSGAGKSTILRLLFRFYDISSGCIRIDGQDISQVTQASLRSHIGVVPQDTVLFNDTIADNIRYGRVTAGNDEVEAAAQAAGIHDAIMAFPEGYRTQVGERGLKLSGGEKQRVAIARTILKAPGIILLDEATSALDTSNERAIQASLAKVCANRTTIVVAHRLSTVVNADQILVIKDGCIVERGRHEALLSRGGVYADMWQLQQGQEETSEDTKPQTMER
Assay [16] can be described thus: promoters of myeloid differentiation in arrested cells, primary screen, cell-based, GFP/MAC1 double positive, flow cytometry, validation set (AID 588685;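 active = differentiation response of at least 50%, scaled between solvent and reference control, from cells with both markers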;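 also: compound exposure lasts four days before antibody staining and flow analysis; 0% = DMSO wells and 100% = 5 µM fulvestrant positive control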). The conditions noted are these: ER-HoxA9 marrow cells, stronger effect = higher value, normalized: vehicle 0, fulvestrant 100.

Broadly, the inhibition is the relative decrease from the control value, in per cent.

SMILES strings stand for the structures. Inconclusive results are not listed. The source made the active and inactive calls.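 The calls were made as follows, unless noted: active = percent response above a set limit, the screen-wide mean plus 3 SD (cut at about 130% in these data); inactive = the rest.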

Sequence of Beta-adrenergic receptor kinase 1 (Homo sapiens) (P25098 whole entry, looked up): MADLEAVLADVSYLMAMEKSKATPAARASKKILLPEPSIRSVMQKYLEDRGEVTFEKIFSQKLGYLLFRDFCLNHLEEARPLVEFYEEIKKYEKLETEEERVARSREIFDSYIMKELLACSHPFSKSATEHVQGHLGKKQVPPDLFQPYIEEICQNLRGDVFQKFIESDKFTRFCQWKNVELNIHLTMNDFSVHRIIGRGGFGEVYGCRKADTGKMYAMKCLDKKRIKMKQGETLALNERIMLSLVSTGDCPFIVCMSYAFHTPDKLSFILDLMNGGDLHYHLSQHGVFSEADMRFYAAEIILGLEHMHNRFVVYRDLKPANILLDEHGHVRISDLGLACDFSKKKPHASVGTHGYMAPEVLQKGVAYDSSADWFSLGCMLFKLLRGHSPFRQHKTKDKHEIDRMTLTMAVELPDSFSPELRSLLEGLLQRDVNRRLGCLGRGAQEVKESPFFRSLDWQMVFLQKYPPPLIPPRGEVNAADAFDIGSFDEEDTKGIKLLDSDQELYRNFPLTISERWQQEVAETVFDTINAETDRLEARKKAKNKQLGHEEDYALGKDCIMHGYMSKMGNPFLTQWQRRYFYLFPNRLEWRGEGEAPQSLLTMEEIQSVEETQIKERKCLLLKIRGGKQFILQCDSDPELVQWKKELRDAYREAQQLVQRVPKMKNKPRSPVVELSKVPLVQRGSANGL
Sequence of AP-2 complex subunit beta (Homo sapiens) (P63010 whole entry, looked up, the tested form may be a part, one chain of several): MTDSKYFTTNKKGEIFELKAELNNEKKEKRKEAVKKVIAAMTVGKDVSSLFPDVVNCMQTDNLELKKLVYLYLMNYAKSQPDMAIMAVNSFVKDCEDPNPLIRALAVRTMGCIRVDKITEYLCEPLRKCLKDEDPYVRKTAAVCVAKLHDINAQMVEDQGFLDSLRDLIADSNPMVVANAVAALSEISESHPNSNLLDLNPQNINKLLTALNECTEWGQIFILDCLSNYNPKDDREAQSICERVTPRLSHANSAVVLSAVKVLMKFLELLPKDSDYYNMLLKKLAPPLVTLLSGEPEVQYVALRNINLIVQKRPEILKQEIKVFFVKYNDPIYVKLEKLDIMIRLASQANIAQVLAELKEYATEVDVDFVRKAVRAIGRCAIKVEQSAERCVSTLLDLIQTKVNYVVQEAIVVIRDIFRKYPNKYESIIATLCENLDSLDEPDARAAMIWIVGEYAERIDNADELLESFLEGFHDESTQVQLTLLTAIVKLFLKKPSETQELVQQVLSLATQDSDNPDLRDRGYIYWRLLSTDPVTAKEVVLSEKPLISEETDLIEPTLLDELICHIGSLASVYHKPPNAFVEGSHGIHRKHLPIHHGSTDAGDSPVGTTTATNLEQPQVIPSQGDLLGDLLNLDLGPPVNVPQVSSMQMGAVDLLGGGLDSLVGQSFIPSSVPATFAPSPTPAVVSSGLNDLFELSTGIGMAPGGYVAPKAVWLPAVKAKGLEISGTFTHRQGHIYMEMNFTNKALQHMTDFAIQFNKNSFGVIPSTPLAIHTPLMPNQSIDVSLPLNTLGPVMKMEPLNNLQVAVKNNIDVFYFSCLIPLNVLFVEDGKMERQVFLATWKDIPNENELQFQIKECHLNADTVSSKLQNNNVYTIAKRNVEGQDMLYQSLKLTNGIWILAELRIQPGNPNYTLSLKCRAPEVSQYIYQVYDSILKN

For the compound `Cc1cc(=O)oc2cc(OC(C)C(=O)NCC3CCCO3)ccc12` (stereo not given), the percent of DMSO control GFP in [1] is 101% (inactive). Also, the values for the GFP response vs DMSO in assay [2] and in assay [4] were 99.6% (inactive) and 106% (inactive), respectively. The percent response of DMSO control in assay [3] is 104% (inactive). The GFP response, % of DMSO in assay [5] was 102% (inactive). In [6], this compound came in with a double positive events of 68.8%. For the same compound, in [6], the vesicle binding response was 554% (inactive). Besides, the inhibition in assay [7] is -14.1% (inactive); in assay [11], -3.92% (inactive); in [15], 5% (inactive). In addition, the superoxide response (% of plate) in assay [8] was 91.7% (inactive). For the same compound, the aptamer binding inhibition in [9] was 3% (inactive). Besides, the response in assay [10] is -0.14% (inactive); in assay [12] it was 0.04% (inactive). Besides, in assay [13], the binding (% of control) is 96.8% (inactive). The efflux inhibition (fraction of control) in [14] is -0.28 (inactive). Further, in [16], the differentiation response was -7.2% (inactive).
Take `Cc1nonc1CN(C)C(=O)c1ccc(OC2CCN(C(=O)c3cccnc3)CC2)cc1`: the percent of DMSO control GFP in assay [1] is 103% (inactive). The values for the GFP response vs DMSO in assay [2] and in assay [4] were 105% (inactive) and 98% (inactive), respectively. In addition, the percent response of DMSO control in [3] is 109% (inactive). The GFP response, % of DMSO in assay [5] is 102% (inactive). Further, in assay [6], the double positive events turned out to be 57.8%. The vesicle binding response in assay [6] was 176% (inactive). Further, the inhibition in assay [7] is 12.3% (inactive); in assay [11], -7.99% (inactive); in assay [15], 12% (inactive). The superoxide response (% of plate) in assay [8] is 94.8% (inactive). Also, the aptamer binding inhibition in assay [9] was 0% (inactive). For the same compound, the response in assay [10] is -1.64% (inactive); in assay [12], 2.88% (inactive). For the same compound, the binding (% of control) in assay [13] was 103% (inactive). The efflux inhibition (fraction of control) in [14] was 0.05 (inactive). The differentiation response in assay [16] is -8.96% (inactive).
For the compound `O=C(NCCO)c1ccc2[nH]c3ccccc3c2c1`, the percent of DMSO control GFP in [1] is 98.4% (inactive). Also, the values for the GFP response vs DMSO in [2] and in [4] were 104% (inactive) and 101% (inactive), respectively. In addition, the percent response of DMSO control in [3] was 102% (inactive). Also, the GFP response, % of DMSO in [5] was 101% (inactive). Further, in assay [6], the double positive events came out at 58.7%. Also, the vesicle binding response in [6] is 246% (inactive). Besides, the inhibition in [7] was -0.45% (inactive); in [11], -8.91% (inactive); in assay [15], -1% (inactive). Moreover, in assay [8], the superoxide response (% of plate) was 96.6% (inactive). The aptamer binding inhibition in [9] is 2% (inactive). Also, the response was -3.67% (inactive) in [10] and 3.8% (inactive) in assay [12]. In addition, in assay [13], the binding (% of control) is 98.7% (inactive). Also, the efflux inhibition (fraction of control) in assay [14] was 0.11 (inactive). Moreover, the differentiation response in assay [16] was 5.13% (inactive).
In the case of `Cn1c(=O)c2nc3ccccc3nc2n(C)c1=O`, the percent of DMSO control GFP in assay [1] is 94.6% (inactive). Besides, the results for the GFP response vs DMSO in [2] and in [4] were 103% (inactive) and 112% (inactive), respectively. Moreover, the percent response of DMSO control in assay [3] was 93.9% (inactive). Further, the GFP response, % of DMSO in [5] is 94.3% (inactive). In addition, in assay [6], the double positive events amounted to 61.5%. Besides, in assay [6], the vesicle binding response is 198% (inactive). The inhibition in assay [7] was 2.3% (inactive); in assay [11], -11.6% (inactive); in [15] it was 2% (inactive). Moreover, the superoxide response (% of plate) in assay [8] was 99.2% (inactive). In addition, the aptamer binding inhibition in [9] was 0% (inactive). In addition, the response in [10] is -7.58% (inactive); in [12], 2.81% (inactive). The binding (% of control) in assay [13] is 101% (inactive). Further, in [14], the efflux inhibition (fraction of control) was -0.1 (inactive). Besides, the differentiation response in assay [16] is -12% (inactive).
Regarding `Cc1cc(C(=O)Nc2ccccc2C(=O)N2CCCCC2)ccc1[N+](=O)[O-]`, the percent of DMSO control GFP in assay [1] was 98.4% (inactive). Further, the GFP response vs DMSO in assay [2] is 103% (inactive); in [4], 114% (inactive). The percent response of DMSO control in assay [3] was 86.7% (inactive). Also, the GFP response, % of DMSO in assay [5] was 103% (inactive). This compound had a double positive events in assay [6] of 62.3%. Further, the vesicle binding response in [6] is 168% (inactive). In addition, the figures for the inhibition in [7], in [11] and in [15] were -7.08% (inactive), 19.6% (inactive) and 8% (inactive), respectively. Further, the superoxide response (% of plate) in [8] is 124% (inactive). Besides, in [9], the aptamer binding inhibition is 1% (inactive). For the same compound, the response in assay [10] was -23.4% (inactive); in assay [12] it was -4.47% (inactive). In addition, the binding (% of control) in assay [13] was 108% (inactive). Besides, the efflux inhibition (fraction of control) in assay [14] was -0.04 (inactive). Besides, the differentiation response in assay [16] was -8.93% (inactive).
